# Bioassay records (PubChem BioAssay)
# Autofluor counter: flagged as autofluorescent in microsphere protease counterscreen; hit rate 3.1% among 360,000; compound autofluorescence counterscreen, microsphere flow cytometry; active compounds read high; fluorescence intensity (concentration not given with the values); AID 624483; in the data active means fluorescence intensity above about 16000; inconclusive means no clear call, values can overlap the other calls
# MazEF act: activators of E. coli MazEF toxin-antitoxin RNase, primary screen, biochemical, fluorescence, uHTS | hit rate 0.32% among 350,000 | FAM/BHQ RNA-DNA oligo cleavage fluorescence, 5 h | activation, % at 20 µM | Endoribonuclease toxin MazF (Escherichia coli (strain K12)), P0AE70; in the data active means activation above about 50%
# Target sequence (P0AE70 whole entry, looked up): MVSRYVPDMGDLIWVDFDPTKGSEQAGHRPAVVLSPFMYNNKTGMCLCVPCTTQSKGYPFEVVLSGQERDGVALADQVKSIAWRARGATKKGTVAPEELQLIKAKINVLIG
# BoNT-F LC inh: BoNT/F light chain protease inhibitors, primary screen, biochemical, flow cytometry, MLPCN library | hit rate 0.22% among 360,000 | inhibition, % at 10 µM | Multiplex microsphere protease cleavage assay; in the data active means inhibition above about 35%, passing the limit was not always enough; inconclusive means no clear call, values can overlap the other calls; further: plate controls were buffer without enzyme for full effect and enzyme alone for no effect
# BoNT-A LC inh2: BoNT/A light chain protease inhibitors, primary screen, biochemical, flow cytometry, MLPCN library; AID 588499, 2011; Botulinum neurotoxin type A light chain protease (Clostridium botulinum A str. ATCC 3502); inhibition, % at 10 µM; multiplex microsphere protease substrate cleavage; hit rate 0.17% among 360,000; further: plate controls were buffer without enzyme for full effect and enzyme alone for no effect
# Anthrax LF prot: Bacillus anthracis LF protease inhibitors, primary screen, biochemical, multiplex microsphere, MLPCN library | Lethal factor (Bacillus anthracis), P15917 | multiplex microsphere protease cleavage assay | inhibition, % at 10 µM | hit rate 0.12% among 360,000 | AID 588501, 2011; further: plate controls were buffer without enzyme for full effect and enzyme alone for no effect
# Active calls of the source: *; ? = inconclusive; . = no result shown. This is a sample that favours compounds with a hit; in the whole collection about 3.7% have one here. Unless noted, no stated cut-off is given here; in the data, active means inhibition above about 30%; inconclusive means no clear call, values can overlap the other calls; inactive means below that.
SMILES,Autofluor counter,MazEF act,BoNT-F LC inh,BoNT-A LC inh2,Anthrax LF prot
CCc1sc(C(=O)N2CCN(S(C)(=O)=O)CC2)cc1Br,23583*,-8.8,0.0,-2.0,-0.2
CCn1nc(NC(=O)c2ccncc2)c2cc3ccc(C)cc3nc21,20719*,-4.2,-3.4,-2.6,0.9
COC(=O)C(Cc1ccc(O)cc1)NC(=O)C1CCN(S(=O)(=O)c2ccc(C)cc2)CC1 (centres undefined),5363,8.1,1.3,1.6,-0.7
CN(C)S(=O)(=O)N1CCc2ccccc21,4560,4.3,-10.4,0.7,-4.2
COc1cccc2cc(-c3nnc(SCC(=O)NCc4ccccc4)n3C)oc12,22828*,-2.2,6.4,?,2.4
CN(c1ccccc1)c1nc2ccsc2c(=O)s1,21828*,0.1,2.5,1.9,-0.7
Cc1nc(NC(=O)/C=C/c2ccc(C(C)(C)C)cc2)sc1C(=O)N(C)C,2431,-5.5,-6.8,-0.9,-1.5
COC(=O)Cc1ccc(NC(=S)Nc2cccc(C)n2)cc1,6190,4.5,-0.7,-0.5,-7.1
COc1ccc2c(c1)c(C(C)=O)c(C)n2CCc1ccccc1,3203,-2.5,-16.8,0.3,9.2
O=C1CCC(=O)N1OCCCOc1ccccc1,17200*,-6.2,-1.0,-1.6,-3.1
Nc1ccccc1C#Cc1ccccc1,3624,7.9,0.3,0.6,-3.5
CC1CCC(N(CCCN)Cc2ccco2)CC1C (centres undefined),4708,5.4,-8.1,-0.6,-8.2
CC(C)=NNc1nc(-c2ccccc2)cs1,2266,-5.3,-3.2,1.3,-0.4
CCC(CC)C(=O)c1c[nH]c(C(=O)NCCCn2ccnc2)c1,22434*,-3.7,-2.0,?,-0.1
O=C(ON=C1CCN(c2ccc([N+](=O)[O-])cc2)CC1)c1ccccc1,19501*,-8.5,0.9,?,1.8
COc1ccccc1-n1cc2c([N+](=O)[O-])cc([N+](=O)[O-])cc2n1,3691,-3.1,12.6,12.3,3.8
NC(=O)CSc1nnc(-c2ccncc2)o1,2154,2.3,1.4,-0.2,0.1
Cc1ccc(-c2nnn(CC(=O)N(c3cccc(O)c3)C(C(=O)NC(C)(C)C)c3cccs3)n2)o1 (centres undefined),16505*,5.1,0.0,0.0,-2.0
CN(Cc1ccccc1)C(=O)c1cc(-c2ccc(Br)cc2)on1,23868*,-16.7,-2.4,-1.3,-2.8
Cc1cc(C(O)c2ncc(-c3cccc4ccccc34)[nH]2)ccc1F (centres undefined),4071,.,-10.0,-0.8,-6.2
Cc1noc(COc2ccccc2OCC(N)=O)n1,5860,-0.3,0.7,-0.1,-7.1
CC1CN(c2nc3ccccc3nc2C(C#N)C(=O)OC2CCCCC2)CC(C)O1 (centres undefined),21164*,-16.2,2.8,?,15.9
COc1ccc(-c2nc(C#N)c(NCc3ccccc3Cl)o2)cc1,20055*,-10.9,3.7,?,-0.5
Cc1cnc(C(=O)Nc2ccc(F)cc2)cn1,21955*,4.1,6.0,3.1,2.5
COC(=O)c1nn(-c2ccc(OC)cc2)c(=O)cc1Oc1ccccc1,21753*,-2.3,3.0,1.7,-1.0
SMILES,Autofluor counter,MazEF act,BoNT-F LC inh,BoNT-A LC inh2,Anthrax LF prot
COC(=O)c1sccc1NC(=O)c1cc(-c2cc(C)ccc2C)nc2ccccc12,21965*,-6.6,1.9,2.9,-2.8
Cc1ccc(N=Nc2c(O)[nH]c3ccc(F)cc23)cc1,3835,474.0*,?,-0.1,-16.2
CC(C)C(NC(=O)COc1ccccc1)C(=O)O (centres undefined),19854*,-1.1,9.2,6.3,-6.5
COc1ccc(C2C3=C(CC(C)(C)CC3=O)Oc3ncn(Cc4ccco4)c(=N)c32)cc1 (centres undefined),8601,0.2,36.0*,25.6,3.7
Nc1c(C(=O)c2ccccc2)sc2nsc(SCCN3CCOCC3)c12,.,126.7*,.,.,.
CC(/C=N/NC(=O)c1ccccc1F)=C\c1ccccc1,6308,3.0,-6.0,-2.7,-7.2
CC(=O)Nc1ccc(S(=O)(=O)NCc2cc(=O)n(C)c(=O)n2C)cc1,6203,6.4,-2.6,-1.8,0.3
Cc1noc(C)c1S(=O)(=O)NCc1cccc(Cl)c1,4796,6.8,12.1,3.9,5.3
Cc1cccc(NC(=O)C2CCN(S(=O)(=O)c3c(C)c(C)cc(C)c3C)CC2)n1,4755,-7.3,-5.6,1.3,-2.6
CC(C)CSc1ncnc2c1oc1nc3c(cc12)COC(C)(C)C3,20132*,3.2,-2.8,-1.2,1.5
COc1ccc(C(=O)ON=C2CCN(c3ccc([N+](=O)[O-])cc3)CC2)cc1,5549,7.3,0.0,0.7,-7.3
COc1ccccc1NCCC(=O)OCC(=O)Nc1cc([N+](=O)[O-])ccc1F,3830,18.1,-0.8,0.1,-2.9
Cc1cnc(C(=O)OCC(=O)Nc2ccc(Br)cc2F)cn1,.,12.8,.,.,.
COc1cccc(C(=O)Nc2ncc3c(n2)CC(C)CC3=O)c1 (centres undefined),24790*,8.4,-10.2,-4.7,-3.2
CCN(CC)c1ccc2cc(C(=O)NNC(=O)c3ccc(S(=O)(=O)N4CCCCC4)cc3)c(=O)oc2c1,2078,75.0*,3.0,9.9,6.9
COc1ccccc1OCC(O)Cn1c(=N)n(Cc2ccccc2)c2ccccc21 (centres undefined),24188*,16.6,-1.3,-0.6,-2.3
O=C1CN(C(=O)c2ccccc2C(=O)O)c2ccccc2N1,3318,14.0,-1.1,-1.7,-8.7
COC(=O)c1ccc2c(=O)n(Cc3ccco3)c(SCC(=O)Nc3ccc(C)c(Cl)c3)nc2c1,23373*,0.1,-0.9,-0.6,-2.0
O=C(COC(=O)c1cc(-c2cccc3ccccc23)nc2ccccc12)NC1CCS(=O)(=O)C1 (centres undefined),2589,291.9*,-6.3,4.9,2.2
COc1ccccc1CNC(=O)[C@@H]1CCCN1C(=O)C1CCN(S(=O)(=O)c2ccc(C)cc2)CC1,9144,-13.7,2.3,-1.2,-1.9
CN(CC(=O)Nc1cccc(S(=O)(=O)N2CCCC2)c1)Cc1ccccc1,?,3.5,5.1,-1.6,-0.6
O=c1[nH]c(O)c(/C=C2\C=NN=C2c2ccccc2)c(=O)[nH]1,21773*,-3.7,-5.9,-4.4,-1.8
CC1(C)CC(=O)c2c(O)cc(OCC(=O)N3CCN(c4ccccc4)CC3)cc2O1,5727,-3.8,-4.2,-1.0,2.0
CC(Sc1ncnc2sccc12)C(=O)Nc1ccc(S(N)(=O)=O)cc1 (centres undefined),3200,0.4,-5.6,-0.7,-1.9
